According to PubChem BioAssay:
Activity calls are given as the source filed them.

Assays:
[1] = compound effects on lung adenocarcinoma cell viability – A549, calcein-AM fluorescence, 48 h, basal, profiling panel (AID 1162); details: higher = more signal
[2] = compound effects on differentiated 3T3-L1 adipocyte viability – cell-based, 3T3-L1 adipocytes, calcein-AM fluorescence, 48 h, basal, profiling panel (AID 1163); details: 3T3-L1 adipocytes viability, higher = more signal
[3] = compound effects on hepatocellular carcinoma cell viability – HepG2, calcein-AM fluorescence, 48 h, basal, profiling panel (AID 1164); details: higher = more signal
[4] = compound effects on multiple myeloma cell viability – MM1S, calcein-AM fluorescence, 48 h, basal, profiling panel (AID 1165); details: higher = more signal;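 further: viability of MM1S multiple myeloma cells under basal unstimulated conditions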
[5] = calcein-AM signal in unstimulated myeloma cells – cell-based, calcein-AM fluorescence, 48 h, PK04 Diversity Set, profiling panel (AID 1166); details: RPMI8226 myeloma viability, higher = more signal;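 further: cells grown under basal conditions without added stimulus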
[6] = JC-1 mitochondrial signal, unstimulated HepG2 cells – cell-based, JC-1 fluorescence, 24 h, 100 nL compound, profiling panel (AID 1167); details: HepG2 mitochondrial potential, higher = more signal
[7] = JC-1 mitochondrial signal, unstimulated adipocytes – cell-based, JC-1 fluorescence, 3T3-L1 adipocytes, 24 h, 100 nL compound, profiling panel (AID 1168); details: JC-1 mitochondrial fluorescence, higher = more signal, called active from +8 up or from −8 down
[8] = JC-1 mitochondrial signal, unstimulated myeloma cells – cell-based, JC-1 fluorescence, RPMI8226, 24 h, 100 nL compound, profiling panel (AID 1169); details: JC-1 mitochondrial potential fluorescence, higher = more signal
[9] = JC-1 mitochondrial signal, unstimulated MM1S myeloma – cell-based, JC-1 fluorescence, 24 h, 100 nL compound, profiling panel (AID 1170); details: MM1S mitochondrial potential, higher = more signal
[10] = resazurin metabolic signal in A549 cells – cell-based, resazurin fluorescence, 24 h, PK04 Diversity Set, profiling panel (AID 1171); details: A549 viability, higher = more signal, called active from +8 up or from −8 down
Further: test concentration not given here.

Structure (SMILES) | z-score [1] | z-score [2] | z-score [3] | z-score [4] | z-score [5] | z-score [6] | z-score [7] | z-score [8] | z-score [9] | z-score [10]
COc1ccc(O[C@H]2C=C[C@@H](c3ccccc3)O[C@@H]2COC(=O)CCC(C)=NO[C@@H](C)c2cc(-c3c(C)cc(C)cc3C)no2)cc1 | -0.845 | 0.0504 | 0.033 | 0.0731 | -0.644 | 0.48 | -1.34 (inactive) | 0.129 | -0.424 | 1.8 (inactive)
CC(C)CON=C1[C@H]2CCn3c(=O)n(-c4ccccc4)c(=O)n3[C@H]2[C@H](O)[C@@H]2O[C@H]12 | -0.464 | 0.322 | 0.332 | 0.456 | -1.2 | -0.174 | -0.0969 (inactive) | -0.385 | -0.209 | -0.829 (inactive)
CC(CCC(=O)OC[C@H]1O[C@H](C#Cc2ccccc2)C=C[C@@H]1Oc1ccc(C)cc1)=NOC[C@@H](O)[C@H]1O[C@@H]2OC(C)(C)O[C@@H]2[C@H]1O | 0.0105 | -0.0958 | 0.0263 | -0.567 | -1.53 | -0.791 | -0.649 (inactive) | -0.0641 | -1.26 | -0.042 (inactive)
O=C1C[C@]2(c3ccc([N+](=O)[O-])cc3)C(=O)N(CCN3CCOCC3)c3cc(CO)ccc3[C@H]2N1CC12CC3CC(CC(C3)C1)C2 | -0.677 | 0.15 | -0.227 | -0.208 | -1.96 | -0.141 | 0.0692 (inactive) | -0.043 | 0.0356 | 0.723 (inactive)
O=C1NC(=O)C2C1C=CC(C(O)Cc1ccccc1)N2Nc1ccccn1 (stereo not given) | 0.379 | -0.949 | 1.16 | -0.171 | -0.87 | 0.0266 | 0.272 (inactive) | 0.477 | -0.684 | -1.22 (inactive)
CCCNC(=O)OC[C@H]1O[C@H](CCON=CC[C@@H]2C=C[C@H](OC(C)=O)[C@@H](COC(C)=O)O2)C=C[C@@H]1Oc1ccc(OC)cc1 | 0.51 | -0.217 | -0.24 | -0.516 | -1.28 | -1.14 | -1.12 (inactive) | -0.057 | 0.306 | 0.248 (inactive)
COc1ccc(COC(=O)NN=C2C[C@@H](O)[C@@H](O)[C@@H]3[C@@H]4C(=O)N(Cc5ccc6c(c5)OCO6)C(=O)[C@@H]4CC[C@@H]23)cc1 | 0.378 | 1.11 | -0.273 | -0.652 | -0.0219 | 0.621 | 1.04 (inactive) | -0.3 | -1.61 | 0.0201 (inactive)
COCCCNC(=O)[C@@]1(C)c2ccccc2C(=O)N(Cc2ccc(OC(F)(F)F)cc2)[C@H]1c1ccc(CO)cc1 | 0.144 | -0.471 | 1.22 | -0.0013 | 0.125 | 2.4 | 0.582 (inactive) | -0.68 | -1.06 | -0.903 (inactive)
CC(CCN1CCc2nc(-c3ccccc3)c(-c3ccccc3)cc2C1)=NOC[C@@H](C)[C@H](OCc1ccccc1)C(C)C | 0.474 | 0.503 | 0.488 | -0.637 | -1.89 | 1.76 | -0.479 (inactive) | 0.161 | -0.38 | -0.611 (inactive)
O=C1[C@H]2[C@H]3[C@H](O)[C@H](O)CC(=NOCc4ccccc4)[C@H]3CC[C@H]2C(=O)N1c1cccc(Oc2ccccc2)c1 | 0.382 | -0.921 | -0.6 | -0.641 | 0.907 | -0.988 | 0.394 (inactive) | 0.341 | -0.721 | 0.188 (inactive)
COc1ccc(-c2nc3c(c4c2C[C@H](C)OC4)CN(CCC(C)C)CC3)cc1 | 0.537 | -0.49 | 0.443 | 0.508 | -0.234 | 1.7 | -0.613 (inactive) | 0.0911 | -0.685 | -0.0598 (inactive)
COC(=O)[C@@H]1CC[C@H](C)[C@@H](c2ccc(C)cc2)N1C(=O)c1ccc(C=NOC(C)CN2CCCCc3nc(C)c(C)cc32)cc1 (stereo not given in full) | -1.19 | -0.0501 | -2.59 | -2.73 | -4 | -0.414 | -1.72 (inactive) | -1.16 | -1.54 | 2.21 (inactive)
O=C1CCCC=C1C(O)CCOCc1ccccc1 (stereo not given) | -0.43 | 0.0411 | -0.457 | -1.42 | 0.452 | -0.667 | 0.0503 (inactive) | 0.215 | 0.527 | -0.323 (inactive)
CCOC(=O)[C@H](CC(C)C)NC(=O)CCC1CC(OC(=O)NCCc2ccc(F)cc2)CC2(CCCC(COC(=O)NCc3ccccc3)O2)O1 (stereo not given in full) | -0.138 | 0.0596 | -3.35 | -3.45 | -3.81 | -2.07 | 0.154 (inactive) | -0.165 | -1.45 | 0.29 (inactive)
CC(CCN1CCCCc2nc(C)c(C)cc21)=NOC(C)CN1CCCCc2nc(C)c(C)cc21 (stereo not given) | -0.282 | -0.0335 | -1.12 | -2.33 | -0.696 | 3.61 | -1.2 (inactive) | 0.308 | -0.16 | 0.661 (inactive)
CC(C)c1ccc(NN2C(C(O)c3ccc4c(c3)OCO4)C=CC3C(=O)N(c4ccccc4)C(=O)C32)cc1 (stereo not given) | -0.842 | -0.293 | 0.367 | -0.911 | -0.369 | -1.53 | -0.462 (inactive) | 0.337 | 0.186 | -0.616 (inactive)

Structure (SMILES) | z-score [1] | z-score [2] | z-score [3] | z-score [4] | z-score [5] | z-score [6] | z-score [7] | z-score [8] | z-score [9] | z-score [10]
CC(C)=NOCc1ccc(-c2cc(-c3ccccc3)no2)cc1 | 0.947 | 0.0379 | 0.433 | 0.283 | -1.14 | -0.49 | -0.618 (inactive) | 0.825 | -0.152 | -0.589 (inactive)
Cc1cc2c(nc1C)CCCN2CC(C)ON=C1[C@H]2CCn3c(=O)n(-c4ccccc4)c(=O)n3[C@H]2[C@H](O)[C@@H]2O[C@H]12 (stereo not given in full) | -0.457 | 0.0888 | -0.56 | -1.83 | -0.0008 | -0.788 | -1.38 (inactive) | 0.477 | 0.327 | -0.702 (inactive)
CCCCCCc1nc(CCCc2cc3c(c(CCCCCC)n2)[Si](C(C)C)(C(C)C)O[C@H]3c2ccccc2)cc2c1[Si](C(C)C)(C(C)C)O[C@H]2c1ccccc1 | 1.4 | -0.352 | -0.17 | -0.374 | -0.966 | 0.903 | 0.774 (inactive) | -0.308 | 0.396 | 1.09 (inactive)
CS(=O)(=O)CCOC(=O)C1=CC(CCCO)=CC(c2cccs2)N(Cc2cccc(OC(F)(F)F)c2)C=C1C(=O)OCCS(C)(=O)=O (stereo not given) | 0.0985 | 0.783 | 0.464 | -3.28 | -3.74 | 0.423 | -0.268 (inactive) | -0.662 | -1 | -0.284 (inactive)
CO[C@H]1O[C@H](CO)[C@@H](OC(=O)Nc2ccc(C#N)cc2)[C@H](OC(=O)c2cc3ccccc3[nH]2)[C@H]1OC(=O)c1cc2ccccc2[nH]1 | 2.71 | 0.221 | 0.837 | -2.28 | -0.909 | -1.55 | 0.53 (inactive) | -0.405 | -0.384 | -1.49 (inactive)
COCCCNC(=O)[C@]1(Cc2ccccc2)N=C(c2ccc(OCCCO)cc2)O[C@@H]1c1ccccc1 | -0.2 | 0.346 | 0.0484 | -2.27 | -0.701 | -0.175 | 0.492 (inactive) | -0.286 | -0.498 | 2.67 (inactive)
O=C(NN=C1C[C@@H](O)[C@@H](O)[C@@H]2[C@@H]3C(=O)N(c4cccc(Oc5ccccc5)c4)C(=O)[C@@H]3CC[C@@H]12)OCc1ccccc1 | 0.359 | 0.51 | -0.492 | -0.0408 | -0.238 | -0.659 | -0.0191 (inactive) | 0.682 | 0.615 | 0.413 (inactive)
Cc1ccc(C2CC=C(C(=O)O)CN2S(=O)(=O)c2ccc(C)cc2)cc1 (stereo not given) | -0.789 | 0.171 | -1.04 | -1.07 | -1.65 | -0.0791 | -0.516 (inactive) | -0.187 | -0.296 | -0.716 (inactive)
COc1ccc(O[C@H]2C=C[C@@H](c3ccccc3)O[C@@H]2COC(=O)N2CCCCC2)cc1 | -0.0152 | -0.303 | 0.0678 | -0.979 | -1.22 | 1.23 | -0.0796 (inactive) | -0.358 | 0.125 | 1.57 (inactive)
CO[C@H]1O[C@H](CO)[C@@H](OC(=O)Nc2ccc3c(c2)OCO3)[C@H](OC(=O)Nc2ccccc2-c2ccccc2)[C@@H]1OC(=O)Nc1ccccc1-c1ccccc1 | -0.89 | -0.0426 | -0.251 | -0.624 | -0.775 | -0.121 | 1.34 (inactive) | -1.11 | 0.481 | -1 (inactive)
CCOC(=O)CCN1C(=O)[C@H]2[C@H]3[C@H](O)[C@H](O)CC(=NOC[C@@H](O)COCc4ccco4)[C@H]3CC[C@H]2C1=O | -1.43 | 0.8 | -0.524 | -2.09 | -2.29 | -0.803 | -0.433 (inactive) | -0.126 | -0.612 | -0.383 (inactive)
NCCCCCNC(=O)[C@@H]1C[C@@H]2C(=O)N3CCC[C@H]3C(=O)N2[C@@H]1c1cccc(OCCO)c1 | -0.323 | 0.571 | -0.168 | 0.0689 | 0.0959 | -1.5 | -0.812 (inactive) | 0.167 | 0.543 | 0.142 (inactive)
CO[C@@H]1COC(=O)[C@H](C)NC(=O)[C@@H](C)COC(=O)CCC[C@H]1C | -0.0857 | -0.459 | -0.735 | -0.3 | -1.38 | -0.85 | -0.788 (inactive) | 0.706 | -0.626 | -0.0213 (inactive)
O=C1O[C@@H](c2ccccc2)[C@@H](c2ccccc2)N2[C@@H](c3ccc(O)cc3)[C@]3(C(=O)Nc4ccccc43)[C@@H](C(=O)O)[C@H]12 | -0.517 | 0.875 | -0.308 | -1.33 | -1.03 | -0.517 | 0.0106 (inactive) | -0.934 | -0.536 | -0.0947 (inactive)
CCOC(=O)NN=C1C[C@@H](O)[C@@H](O)[C@@H]2[C@@H]3C(=O)N(C(C)(C)C)C(=O)[C@@H]3CC[C@@H]12 | -0.571 | -0.0947 | -0.394 | 0.0284 | -0.0464 | -0.79 | -0.911 (inactive) | 0.329 | 0.243 | -0.452 (inactive)
COc1ccc(O[C@H]2C=C[C@@H](c3ccccc3)O[C@@H]2COC(=O)CCC(C)=NO[C@H](C)c2cn([C@@H]3COC[C@H]3O)nn2)cc1 | -1.24 | -0.547 | -1.22 | -0.913 | -1.22 | -1.63 | -1.03 (inactive) | 0.923 | -1.25 | 1.47 (inactive)
